Assay [1] in a line: qHTS profiling of the MIPE4 collection as inhibitors of Plasmodium falciparum (3D7) proliferation (AID 743344).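 Also: scaled between DMSO vehicle wells and 0.29 µM artemisinin as full inhibition.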 The settings on record: P. falciparum 3D7 in erythrocytes, SYBR Green DNA fluorescence, 72 h; at 28.5 µM unless noted. The essentials: (§1)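 Parasite DNA was quantified by SYBR Green I fluorescence (ex 485, em 535 nm) after overnight lysis in saponin/Triton buffer at room temperature. Cultures at 0.3% parasitemia and 2.5% hematocrit were first exposed to compound for 72 h at 37 C; signals were normalised to artemisinin (0.29 uM) and vehicle wells.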
(qHTS replaces the single test concentration by a dilution series.)

A short description of assay [2]: qHTS profiling of the MIPE4 collection as inhibitors of Plasmodium falciparum (DD2) proliferation (Rep 2) (AID 743346). The settings on record: P. falciparum Dd2 in erythrocytes, SYBR Green DNA, 72 h; at 28.5 µM unless noted. In outline:
as §1

The nature of assay [3]: qHTS profiling of the MIPE4 collection as inhibitors of Plasmodium falciparum (HB3) proliferation (AID 743347).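 Also: plate controls were DMSO vehicle wells for no effect and artemisinin wells for full effect.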 The settings on record: P. falciparum HB3 in erythrocytes, SYBR Green DNA, 72 h; at 28.5 µM unless noted. The essentials: as §1
The nature of assay [4]: High-throughput drug toxicity screening in the BPDCN cell line Gen2.2 (AID 1224824).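 Also: cells exposed to compounds for 48 h before reading.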 The settings on record: Gen2.2 BPDCN cells; at 45.8 µM (top of the series) unless noted. In outline: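 Seed 500 exponentially growing Gen2.2 cells/well; add compounds by pin tool; incubate 48 h, 37 °C, 5% CO2; add CellTiter-Glo, 15 min RT; read luminescence. % activity vs DMSO (100%) and bortezomib (0%).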

Assay [5] can be described thus: High-throughput drug toxicity screening in the BPDCN cell line Cal-1 (AID 1224825). The settings on record: Cal-1 BPDCN cell viability, qHTS; at 45.8 µM (top of the series) unless noted. In outline:
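Percent activity derived from CellTiter-Glo luminescence, scaling DMSO to 100% and 9.2 uM final bortezomib to 0%. BPDCN Cal-1 cells (500/well, RPMI plus 10% FBS) incubated with compounds 48 hours at 37C before reading.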

Assay [6] in a line: qHTS assay for measurement of the activity of small molecule inhibitors on Zika virus induced Caspase-3 activity in human iPSC derived neural progenitor cells (hNPCs) (AID 1224857; active = well fitted curve in the direction sought with a large enough effect; an effect the other way counts as inactive or inconclusive; also: % of control where 0% means no effect; nearly all actives have a fitted effect of over 65% in size). The essentials: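 Cells were plated at 350 per well and grown 16 to 20 hours. Compound pretreatment lasted one hour, after which ZIKV (2 FFU/cell) was added for 6 hours. Percent inhibition was normalized between uninfected and infected controls.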

Assay [7] can be described thus: qHTS assay for measurement of the activity of small molecule inhibitors on Zika virus induced Caspase-3 activity in human astrocytoma cells (AID 1224859; active = well fitted curve in the direction sought with a large enough effect; an effect the other way counts as inactive or inconclusive;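 also: plate controls were ZIKV-infected untreated cells for no effect and uninfected cells for full effect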). In outline:
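Percent inhibition of virus-induced caspase-3/7 signal is calculated against uninfected and ZIKV-infected control cells. Cells are SNB-19, infected at 2 FFU/cell for 6 h after 1 h compound exposure.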

A short description of assay [8]: qHTS profiling of the MIPE4 collection as inhibitors of Plasmodium falciparum (DD2) proliferation (AID 743345). The settings on record: P. falciparum Dd2 in erythrocytes, SYBR Green DNA, 72 h; at 28.5 µM unless noted. In outline:
as §1

The nature of assay [9]: qHTS profiling for inhibitors of Plasmodium falciparum (HB3) proliferation (AID 743324; active = well fitted curve in the direction sought with a large enough effect; an effect the other way counts as inactive or inconclusive;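 also: 100% = DMSO vehicle wells and 0% = artemisinin-treated control wells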). The settings on record: Plasmodium falciparum HB3 blood-stage proliferation; at 28.7 µM (top of the series) unless noted. In outline: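 SYBR Green fluorescence (485 ex/535 em) of lysed cultures, incubated overnight at room temperature in the dark, quantifies parasite DNA. Infected erythrocytes at 0.3% parasitemia and 2.5% hematocrit were exposed 72 h; values normalized to DMSO and 0.29 uM artemisinin controls.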

Assay [10] can be described thus: qHTS Screen of the MIPE 4.0 Collection Against Ewings Sarcoma (RDES) (AID 1259252; active = well fitted curve in the direction sought with a large enough effect; an effect the other way counts as inactive or inconclusive; also: potency is read from the fitted curve at half-maximal effect; nearly all actives have a fitted effect of over 35% in size). The essentials:
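Cells plated in serum-containing RPMI (5% FBS) and treated with compound dilutions for 48 h. Readout luminescent viability; normalization relied on vehicle (no inhibition) and media-only columns (full inhibition).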

Results filed as inconclusive are left out. Calls of active or inactive are those of the source. Unless noted, no rule for the calls is given here.

Regarding `O=c1cc(-c2ccc(O)c(O)c2)oc2cc(O)cc(O)c12`, the parasite growth, % of DMSO control in assay [1] was found to be 13%. The parasite growth, % of control (lower = inhibition) in assay [2] was found to be 27.8%. The compound further registered a growth, % of control in assay [3] of 14%. Moreover, the cell viability, % of control (lower = more cytotoxic) in assay [4] is 264%. Further, in assay [5], the viability (% of control) stood at 68.6%. For the same compound, the Potency entry in [6] and in assay [7] was “inactive” in each case.

As for `COc1cc2nc(-c3cc(F)ccc3O)nc(N[C@@H]3CNC[C@@H]3C(C)(C)O)c2cc1OC`, the parasite growth remaining, % of DMSO control (lower = more inhibition) in assay [8] stood at 6.09%. The same compound had a parasite growth, % of control (lower = inhibition) in assay [2] of 8.84%. For the same compound, the growth, % of control in assay [3] came out at 3.61%. Further, the cell viability, % of control (lower = more cytotoxic) in [4] stood at 4.14%. This compound also yielded a viability (% of control) in assay [5] of 5.24%. For the same compound, the Potency result in assay [6] and in assay [7] was “inactive” each time.

In the case of `CN1N=C(N)c2cn([C@@H]3O[C@H](COP(=O)(O)O)[C@@H](O)[C@@H]3O)c3ncnc1c23`, in [1], the parasite growth, % of DMSO control worked out at 82.4%. In [8], the parasite growth remaining, % of DMSO control (lower = more inhibition) was determined as 100%. This compound yielded a parasite growth, % of control (lower = inhibition) in [2] of 67.6%. For the same compound, the growth, % of control in assay [3] was 98.6%. The cell viability, % of control (lower = more cytotoxic) in [4] stood at 199%. In assay [5], this compound came in with a viability (% of control) of 76.2%. Also, the Potency result in assay [6] and in assay [7] was “inactive” in each case.

In assay [2], `O=C(O)c1ccc(O)c2ncc(N3CCOCC3)cc12` came in with a parasite growth, % of control (lower = inhibition) of 16.8%. For the same compound, the growth, % of control in [3] worked out at 11%. In [4], the cell viability, % of control (lower = more cytotoxic) stood at 110%. The compound also gave a viability (% of control) in [5] of 100%. Also, the Potency result in assay [6] and in assay [7] was “inactive” each time.

In [1], `Cc1ccc(NC(=O)c2cccc(N(C)C)c2)cc1NC(=O)c1ccc(O)cc1` came in with a parasite growth, % of DMSO control of 35.6%. The parasite growth, % of control (lower = inhibition) in assay [2] stood at 55.2%. This compound showed a growth, % of control in assay [3] of 31.2%. For the same compound, the cell viability, % of control (lower = more cytotoxic) in assay [4] stood at 81.9%. In [5], this compound had a viability (% of control) of 5.55%. For the same compound, the Potency entry in assay [6] and in [7] was “inactive” throughout.

With `CNC(=O)c1cc(Oc2ccc(NC(=O)Nc3ccc(Cl)c(C(F)(F)F)c3)c(F)c2)ccn1`, the remaining proliferation (% of control), lower = more inhibition in assay [9] was found to be 1.38%. Further, the parasite growth, % of DMSO control in assay [1] came out at 5.25%. This compound had a parasite growth remaining, % of DMSO control (lower = more inhibition) in assay [8] of 33.1%. For the same compound, in [2], the parasite growth, % of control (lower = inhibition) turned out to be 11.8%. Moreover, the growth, % of control in [3] worked out at 4.74%. For the same compound, the cell viability, % of control (lower = more cytotoxic) in assay [4] is 16.6%. For the same compound, the viability (% of control) in assay [5] was 31.5%. Further, in [6], the Potency entry is “inactive”.

In assay [8], `Nc1ncnc2c1c(-c1cccc(OCc3ccccc3)c1)cn2C1CC(CN2CCC2)C1` (configuration not stated) showed a parasite growth remaining, % of DMSO control (lower = more inhibition) of 30.5%. In assay [2], this compound registered a parasite growth, % of control (lower = inhibition) of 21.6%. The growth, % of control in assay [3] came out at 12.8%. Also, the cell viability, % of control (lower = more cytotoxic) in assay [4] stood at 26.4%. The compound also registered a viability (% of control) in [5] of 44.4%. In addition, in assay [6], the Potency result was “inactive”. Moreover, the Potency in assay [10] was 20.9 µM (active).

`Cc1cnc(CNC(=O)c2c(=O)c3ccc(N4CCCN(C)CC4)nc3n3c2sc2ccccc23)cn1` had a parasite growth remaining, % of DMSO control (lower = more inhibition) in assay [8] of 8.18% [at 9.64 µM]. In assay [2], this compound showed a parasite growth, % of control (lower = inhibition) of 13.1% [at 9.64 µM]. Besides, in [3], the growth, % of control is 3.84% [at 9.64 µM]. Besides, the cell viability, % of control (lower = more cytotoxic) in assay [4] was 230% [at 23.2 µM]. Also, the viability (% of control) in assay [5] amounted to 1.44% [at 23.2 µM]. The Potency entry in [6] is “inactive”. The Potency in assay [10] is 7.24 µM (active).

The record behind these values is PubChem BioAssay (NCATS).
